Reference: the supplement of paper PMC9950053
Counter-ions that a name gives are not always drawn.

Assays:
Settings in all cases: 10 µM; exposure time: 3 h pre-incubation + 3 h imaging
[1] = test system: Danio rerio larvae (5 dpf); assay: startle (activity period 16 minus period 15, 20-s interval sound) minus DMSO control (percentage points); higher = stronger startle response than DMSO larvae
In short: (§1)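 Wild-type 5 dpf zebrafish larvae were exposed to compounds at 10 µM final for 3 h before and 3 h during imaging at 28.5 °C. Larvae were imaged every 6 s and tracked by Z-LaP Tracker. Detections below 0.5 probability and larvae moving under 1% of the time were excluded. Each behavioural measure is the group mean (n = 48) minus the DMSO control mean (n = 844), in percentage points.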

[2] = test system: Danio rerio larvae (5 dpf); assay: combined optomotor response (time in upper well half, down vs up moving lines, periods 7-14) minus DMSO control (percentage points); higher = stronger optomotor response than DMSO larvae
[3] = test system: Danio rerio larvae (5 dpf); assay: 1-h baseline activity (% time moving, periods 1-6) minus DMSO control (percentage points); higher = more locomotor activity than DMSO larvae
In short: as §1

[4] = test system: Danio rerio larvae (5 dpf); assay: excitability (activity period 17 minus period 16, 1-s interval sound) minus DMSO control (percentage points); higher = more acoustic excitability than DMSO larvae
In short: as §1

[5] = test system: Danio rerio larvae (5 dpf); assay: habituation (activity change first vs second 5 min of 1-s interval sound, period 17) minus DMSO control (percentage points); higher = larger habituation measure than DMSO larvae
In short: as §1

## Cc1cccc(CN2CCN(C(c3ccccc3)c3ccc(Cl)cc3)CC2)c1 (stereo not drawn) [Meclizine dihydrochloride]
[1]
  startle: -7.54
[2]
  combined optomotor response: -13.9

## CC(C)C(=O)Nc1ccc([N+](=O)[O-])c(C(F)(F)F)c1 [Flutamide]
[3]
  1-h baseline activity: -9.78
[2]
  combined optomotor response: -12.4

## C#C[C@]1(O)CC[C@H]2[C@@H]3CCC4=CC(=O)CC[C@@H]4[C@H]3CC[C@@]21CC [Levonorgestrel]
[3]
  1-h baseline activity: -8.79
[2]
  combined optomotor response: 6.62

## CCOC(=O)[C@H](CCc1ccccc1)N[C@H]1CCc2ccccc2N(CC(=O)O)C1=O [Benazepril hydrochloride]
[3]
  1-h baseline activity: 0.149
[4]
  excitability: 0.927
[2]
  combined optomotor response: 5.66

## Nc1nc(F)nc2c1ncn2[C@@H]1O[C@H](CO)[C@@H](O)[C@@H]1O [Fludarabine]
[5]
  habituation: -0.666
[2]
  combined optomotor response: -1.67

## Nc1ncn([C@H]2C[C@H](O)[C@@H](CO)O2)c(=O)n1 [Decitabine]
[3]
  1-h baseline activity: 1.07
[2]
  combined optomotor response: 3.77

## C[C@]12CC[C@@H]3c4ccc(O)cc4C[C@@H](CCCCCCCCC[S+]([O-])CCCC(F)(F)C(F)(F)F)[C@H]3[C@@H]1CC[C@@H]2O (stereo partly drawn)
[3]
  1-h baseline activity: 8.32
[2]
  combined optomotor response: 2.46

## CCOC(=O)[C@H](CCc1ccccc1)N[C@@H](C)C(=O)N1[C@H](C(=O)O)C[C@@H]2CCC[C@@H]21 [Ramipril]
[4]
  excitability: 6.38
[2]
  combined optomotor response: 3.49

## CCCCCOC(=O)Nc1nc(=O)n([C@@H]2O[C@H](C)[C@@H](O)[C@H]2O)cc1F [Capecitabine]
[3]
  1-h baseline activity: 6.82
[4]
  excitability: 6.07
[2]
  combined optomotor response: 4.98

## CC(=O)Oc1ccccc1C(=O)O [Aspirin]
[3]
  1-h baseline activity: -0.776
[2]
  combined optomotor response: -1.47

## C[C@]12CCC(=O)C=C1CC[C@@H]1[C@@H]2[C@@H](O)C[C@@]2(C)[C@H]1CC[C@]2(O)C(=O)CO [Hydrocortisone]
[4]
  excitability: 3.96
[2]
  combined optomotor response: 4.58

## O=C(Nc1c(Cl)cncc1Cl)c1ccc(OC(F)F)c(OCC2CC2)c1 [Roflumilast]
[5]
  habituation: -2.44
[2]
  combined optomotor response: -6.05

## CCOC(=O)N1CCC(=C2c3ccc(Cl)cc3CCc3cccnc32)CC1 [Loratidine]
[5]
  habituation: -7.35

## CCCc1nc(C(C)(C)O)c(C(=O)O)n1Cc1ccc(-c2ccccc2-c2nnn[nH]2)cc1 [Olmesartan]
[5]
  habituation: 2.6
[2]
  combined optomotor response: 1.99

## COc1ccc([C@@H]2Sc3ccccc3N(CCN(C)C)C(=O)[C@@H]2OC(C)=O)cc1 [Diltiazem hydrochloride]
[4]
  excitability: 1.06
[5]
  habituation: -0.219
[2]
  combined optomotor response: 1.37

## Cc1ccc(NC(=O)c2ccc(CN3CCN(C)CC3)cc2)cc1Nc1nccc(-c2cccnc2)n1 [Imatinib mesylate]
[5]
  habituation: 1.88

## Cc1cn([C@H]2C=C[C@@H](CO)O2)c(=O)[nH]c1=O [Stavudine]
[3]
  1-h baseline activity: -7.04
[2]
  combined optomotor response: 7.54

## O=C(O)CCCc1ccccc1 [Sodium 4-Phenylbutyrate]
[4]
  excitability: 2.71
[2]
  combined optomotor response: 4.62

## CC(C)[C@H]1CC[C@H](C(=O)N[C@H](Cc2ccccc2)C(=O)O)CC1 [Nateglinide]
[3]
  1-h baseline activity: 3.52
[5]
  habituation: -2.04
[2]
  combined optomotor response: 3.95

## C[C@H](Cc1cc2c(c(C(N)=O)c1)N(CCCO)CC2)NCCOc1ccccc1OCC(F)(F)F [Silodosin]
[3]
  1-h baseline activity: -3.52
[2]
  combined optomotor response: 9.04

## Cc1nc(Nc2ncc(C(=O)Nc3c(C)cccc3Cl)s2)cc(N2CCN(CCO)CC2)n1 [Dasatinib]
[5]
  habituation: -0.804
[2]
  combined optomotor response: -2.04

## CCCN(CCC)S(=O)(=O)c1ccc(C(=O)O)cc1 [Probenecid]
[4]
  excitability: 5.41
[2]
  combined optomotor response: 4.87

## CC(C)(C#N)c1cc(Cn2cncn2)cc(C(C)(C)C#N)c1 [Anastrozole]
[5]
  habituation: 6.46
[2]
  combined optomotor response: -1.87

## Cc1c(-c2ccc(O)cc2)n(Cc2ccc(OCCN3CCCCCC3)cc2)c2ccc(O)cc12 [Bazedoxifene acetate]
[3]
  1-h baseline activity: -14.5
[2]
  combined optomotor response: -0.163

## CC(C)Nc1cccnc1N1CCN(C(=O)c2cc3cc(NS(C)(=O)=O)ccc3[nH]2)CC1 [Delavirdine mesylate]
[1]
  startle: -4.71
[2]
  combined optomotor response: -0.694

## CC[C@H](C)C(=O)O[C@H]1C[C@@H](C)C=C2C=C[C@H](C)[C@H](CC[C@@H]3C[C@@H](O)CC(=O)O3)[C@H]21 [Lovastatin]
[1]
  startle: -1.2
[2]
  combined optomotor response: 5.24

## COCCCOc1cc(C[C@@H](C[C@H](N)[C@@H](O)C[C@H](C(=O)NCC(C)(C)C(N)=O)C(C)C)C(C)C)ccc1OC [Aliskiren hemifumarate]
[4]
  excitability: 12.7
[2]
  combined optomotor response: 1.73

## Brc1c(NC2=NCCN2)ccc2nccnc12
[3]
  1-h baseline activity: -17.8
[4]
  excitability: 6.71
[2]
  combined optomotor response: 5.01

## CCOc1nc2cccc(C(=O)O)c2n1Cc1ccc(-c2ccccc2-c2noc(=O)[nH]2)cc1 [Azilsartan]
[5]
  habituation: 8.15
[2]
  combined optomotor response: 0.518

## NC(=O)c1ncn([C@@H]2O[C@H](CO)[C@@H](O)[C@H]2O)n1 [Ribavirin]
[3]
  1-h baseline activity: 1.15
[2]
  combined optomotor response: 5.43
